Consider 17 compounds from PubChem BioAssay (NCATS).

Molecules are shown by their SMILES. Activity calls are given as the source filed them. Calls follow the shape of the dose curve; as a rule, active = well fitted curve in the direction sought with a large enough effect (not every such curve was filed as active); inconclusive = small, poorly fitted or top-dose-only effect, or effect the other way, or another doubt; inactive = no such curve, though single readings can be large or run the other way.

Chain of Pyruvate kinase PKM (Homo sapiens) (P14618 whole entry, looked up): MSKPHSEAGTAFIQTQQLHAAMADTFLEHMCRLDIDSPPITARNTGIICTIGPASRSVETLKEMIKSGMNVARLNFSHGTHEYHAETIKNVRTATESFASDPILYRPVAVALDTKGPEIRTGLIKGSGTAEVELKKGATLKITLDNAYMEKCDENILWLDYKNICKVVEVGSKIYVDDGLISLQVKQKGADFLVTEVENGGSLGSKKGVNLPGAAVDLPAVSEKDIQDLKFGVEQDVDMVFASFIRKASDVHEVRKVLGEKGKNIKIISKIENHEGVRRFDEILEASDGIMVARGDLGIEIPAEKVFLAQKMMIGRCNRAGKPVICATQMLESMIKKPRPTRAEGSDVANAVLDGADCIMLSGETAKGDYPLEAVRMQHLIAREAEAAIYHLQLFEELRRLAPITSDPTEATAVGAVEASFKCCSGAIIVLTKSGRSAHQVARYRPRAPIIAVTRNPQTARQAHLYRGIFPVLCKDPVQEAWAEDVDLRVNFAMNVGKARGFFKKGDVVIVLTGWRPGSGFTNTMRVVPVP

The target in this test is Pyruvate kinase PKM (Homo sapiens) (UniProt P14618). Description: qHTS Assay for Activators of Human Muscle Pyruvate Kinase (AID 954). Conditions: purified human muscle pyruvate kinase, luciferase-coupled luminescence, 1 h; series mostly up to 57.5 µM. In short, it runs like this:
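Reaction: 0.1 nM purified PKM2 with 0.5 mM phosphoenolpyruvate and 0.1 mM ADP, room temperature, 1 h. Readout: luciferase-based ATP luminescence after stop reagent. Activators judged against a 0.3 nM enzyme column.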
Background: Quantitative high-throughput screening tests each substance at several concentrations.
On to `CN1CCc2cccc(Cl)c2CC1`, for which the call was inactive.

Take `NNC(N)=O`: the compound was called inactive.

As for `COc1ccc2[nH]c3c(c2c1)CCNC3`, the outcome was inactive.

For the compound `NNC(=O)c1ccc(O)cc1`, the compound was called inactive.

Take `CC(C)NP(=O)(NC(C)C)OP(=O)(NC(C)C)NC(C)C`: the outcome was inactive.

For the compound `C[N+]1(C)[C@@H]2CC[C@H]1CC(OC(=O)c1c[nH]c3ccccc13)C2` (some centres not stated), the outcome was inactive.

For `Cc1c2ccncc2c(C)c2c1[nH]c1ccccc12`, the result was inactive.

For `C[C@@H]1O[C@H](C[N+](C)(C)C)CS1`, the compound was classed as inactive.

`CCCN(CCC)CCc1c[nH]c2ccc(C(N)=O)cc12`: the compound was called inactive.

Turning to `CCN(CCCl)Cc1ccccc1Br`, the compound was classed as inactive.

Take `CNC(=O)OCC[N+](C)(C)C`: the call was inactive.

With `CCCN(CCC)CCc1ccc(O)c(O)c1`, the call was inactive.

In the case of `O=c1c2ccccc2[se]n1-c1ccccc1`, the compound was classed as inactive.

In the case of `C[N+](C)(C)CC#CCOC(=O)Nc1cccc(Cl)c1`, the compound was called inactive.

As for `CCCN(CCC)[C@H]1CCc2c(F)ccc(O)c2C1`, the call was inactive.

Take `NCCc1c[nH]c2ccc(C(N)=O)cc12`: the compound was called inactive.

Consider `NC(N)=NOCC[C@H](N)C(=O)O`, for which the result was inactive.
